# MsrA inhibitor = bovine MsrA enzyme inhibitors, primary screen, biochemical, absorbance, HTS; Methionine sulfoxide reductase A (Bos taurus); purified bovine MsrA, absorbance read-out; inhibition, % at 15.5 µM; actives 0.75% (n = 360,000);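 note: 0% = vehicle wells with enzyme and 100% = reference inhibitor wells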
# bovine MsrA act = bovine MsrA enzyme activators, primary screen, biochemical, absorbance, HTS. Methionine sulfoxide reductase A (Bos taurus). actives 0.3% (n = 360,000). purified bovine MsrA, absorbance read-out. activation, % at 10.6 µM. AID 602163, 2012; in the data active = activation above about 7.5%;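 note: 0% = vehicle and 100% = reference activator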
# PKA-R2B activ = activators of PKA-R2B holoenzyme, primary screen, biochemical, fluorescence polarization, Cy5-IP20, human; PKA-R2B holoenzyme dissociation; R2B truncated from residue 108, S112A mutant; 0% DMSO only, 100% 113 µM cGMP; activation, % at 11.4 µM; actives 0.079% (n = 340,000); AID 504700, 2011;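 active = activation above a cutoff set at the mean over all compounds plus 3 SD, cut at about 18% in these data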;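 note: higher means more holoenzyme dissociation and a rise in polarization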
# Target sequence (P31323 whole entry, looked up, other chains not shown, the tested form may be a part): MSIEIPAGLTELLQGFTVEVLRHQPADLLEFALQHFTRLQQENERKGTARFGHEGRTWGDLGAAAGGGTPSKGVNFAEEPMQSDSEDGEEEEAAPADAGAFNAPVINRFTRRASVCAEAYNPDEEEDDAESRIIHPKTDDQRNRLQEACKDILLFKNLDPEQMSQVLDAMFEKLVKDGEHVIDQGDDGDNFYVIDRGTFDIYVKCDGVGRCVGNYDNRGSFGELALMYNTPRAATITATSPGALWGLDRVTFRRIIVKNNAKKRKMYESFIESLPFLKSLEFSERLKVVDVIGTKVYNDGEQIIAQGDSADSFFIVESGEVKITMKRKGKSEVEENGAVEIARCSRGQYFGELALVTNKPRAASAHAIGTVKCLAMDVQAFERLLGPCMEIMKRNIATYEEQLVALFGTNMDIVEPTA
# SUMO Mot1 rescue = yeast Mot1-301 growth rescue at high temperature, primary screen, SUMOylation pathway inhibitor project, S. cerevisiae, ATP luminescence, 38.5C; S. cerevisiae Mot1-301 growth rescue; percent above DMSO median, 100 means doubled; growth rescue, % at 18.8 µM; actives 1% (n = 320,000);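 active = every valid replicate shows activation above 250% relative to neutral control wells; inactive = the rest, any valid replicate at or below 250%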;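 note: OY570 slx delta 5 strain wells were the positive control but not used for scaling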
# PKA-R1A activ = activators of PKA-R1A holoenzyme, primary screen, biochemical, fluorescence polarization, Cy5-IP20, bovine R1A, mouse PKAc | cAMP-dependent protein kinase type I-alpha regulatory subunit (Bos taurus) + … | PKA-R1A dissociation; scaled: DMSO 0%, 113 µM cGMP 100% | activation, % at 11.4 µM | actives 0.083% (n = 340,000);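 active = percent activation above the mean of all tested compounds plus 3 SD, cut at about 19% in these data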;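 note: higher means more PKAc released from R1A so a rise in polarization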
# MsrA inh confirm = bovine MsrA inhibitors, retest, confirmation, biochemical, absorbance, HTS. shares compounds with MsrA inhibitor. purified bovine MsrA, absorbance read-out. inhibition, % at 15.5 µM. actives 41% (n = 2,300);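 note: coupled to thioredoxin reductase with NADPH and selenocystamine and DMSO as substrate; 0% = vehicle only and 100% = full effect of reference inhibitor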
# Active calls of the source: *; . = no result given. A selection: hits, their analogues and other compounds. The true share with any hit is near 2%. Cut-off read from the data, not from the text of the source, unless noted: active = inhibition above about 4.5%; inactive = the rest.
SMILES,MsrA inhibitor,bovine MsrA act,PKA-R2B activ,SUMO Mot1 rescue,PKA-R1A activ,MsrA inh confirm
CCN(CC)S(=O)(=O)c1ccc(N/N=C/c2cccnc2)nc1,5.8*,-5.4,9.4,-9.1,8.5,4.7*
Cn1cc(/C=C(\NC(=O)c2ccccc2Cl)C(=O)NCCN2CCOCC2)c2ccccc21,4.8*,-11.7,-5.2,-2.6,10.8,3.6
Fc1ccccc1C1CC(c2ccco2)=Nc2ccccc2S1 (stereo not given),4.9*,3.1,-6.9,74.6,-7.6,1.2
O=C(N/C(=C/c1cccs1)c1nc2ccccc2[nH]1)c1ccccc1,5.1*,-4.0,-3.5,-9.9,1.1,6.0*
CCOC(=O)N1CCN(C(=O)c2ccc3nc4ccsc4c(=O)n3c2)CC1,5.1*,-3.4,-5.9,-14.9,1.2,2.3
CCCCCCC12Cc3cc(OC)c(OC)cc3C(O1)c1c(cc(C)oc1=O)O2 (stereo not given),0.6,.,.,.,.,.
O=C1NC(=S)N/C1=C/c1cc([N+](=O)[O-])ccc1N1CCOCC1,5.0*,-3.8,.,-5.5,.,3.0
COc1ccc(NC(=O)C2Cc3c(-c4cccc(NC(C)=O)c4)ccnc3O2)cc1 (stereo not given),-0.7,-2.3,.,.,.,.
C[C@@H]1CN([C@H](C)CO)C(=O)CCCn2cc(nn2)CO[C@H]1CN(C)C(=O)Oc1ccccc1,0.8,.,.,.,.,.
O=C(COc1ccc(S(=O)(=O)Nc2ccccc2)cc1)NCc1cccnc1,-0.3,-0.8,2.6,1.3,1.8,.
Cc1ccn2c(C(=O)N/N=C/c3ccc(Cl)cc3)c(C)nc2c1,0.2,-3.8,-6.3,.,1.0,.
CCn1nc(C(=O)N[C@@H](CCSC)c2nc3ccccc3[nH]2)c2ccccc2c1=O,-0.5,-1.1,-6.0,206.6,-0.4,.
CN(C)c1ccc(/C=N/N2C(=S)SC(C)(C)C2N(O)C(=O)Nc2ccc([N+](=O)[O-])cc2)cc1 (stereo not given),6.1*,-10.1,6.0,0.5,-16.7,2.5
CC(=O)CCCCn1cnc2c1c(=O)n(C)c(=O)n2C,.,.,.,17.5,.,.
COc1ccccc1C1=CC(=O)C[C@H](c2ccc3c(c2)OCO3)C1,6.3*,-1.0,1.0,0.1,3.0,1.2
Cc1ccn2c(C(=O)N/N=C\c3ccc4c(c3)OCO4)c(C)nc2c1,7.3*,-10.2,-3.8,-12.4,-1.6,5.5*
COc1ccc(C(=O)N/C(=C\c2cn(C)c3ccccc23)C(=O)NCCCN2CCOCC2)cc1,5.3*,-7.2,-10.8,-16.8,4.0,3.5
O=C(Nc1ccc2c(c1)OCCO2)C(C1CC1)N1CCN(C/C=C/c2ccccc2)CC1 (stereo not given),-0.9,-2.0,.,.,.,.
Cc1c(C(=O)O)cccc1-n1c(C)cc(/C=N/Nc2ccc([N+](=O)[O-])cn2)c1C,0.9,-0.3,-2.5,-12.4,4.2,.
N#C/C(C(=O)N1CCOCC1)=C1\Nc2ccccc2S1,7.9*,-7.2,5.4,14.0,-7.8,5.7*
CC(C)(C)OC(=O)C(Oc1ccccc1[N+](=O)[O-])C(=O)OC(C)(C)C,1.6,.,.,.,.,.
Fc1ccc(/C=C/c2nnc(-c3cccs3)o2)cc1,5.2*,-5.1,-1.7,24.6,-12.8,2.4
COc1ccc(C2=NS(=O)(=O)N(C)C(C(=O)N3CCC(C(N)=O)CC3)=C2)cc1,6.1*,-4.4,0.5,33.0,-6.2,3.3
CN(C)CCCN(Cc1ccccc1)C(=S)Nc1cccc(C(F)(F)F)c1,-1.2,-1.4,1.3,2.4,-9.2,.
O=C(NC(Cc1c[nH]c2ccccc12)C(=O)O)c1cccc(S(=O)(=O)N2CCCCC2)c1 (stereo not given),-0.1,-6.5,-7.4,.,7.2,.
SMILES,MsrA inhibitor,bovine MsrA act,PKA-R2B activ,SUMO Mot1 rescue,PKA-R1A activ,MsrA inh confirm
Cc1ccc(N(C)c2nc(N)nc(N)c2N=O)cc1,0.1,.,.,.,.,.
Cc1cc(C)n(-c2ccc(C)c(Cl)c2)n1,0.1,-2.3,-6.1,18.4,2.0,.
C/C(=N\Nc1ccc(C#N)cc1[N+](=O)[O-])c1ccc(O)cc1,16.4*,-3.5,-9.7,226.9,-7.3,16.8*
COc1ccc(C2=NS(=O)(=O)N(C)C(C(=O)N3CCOCC3)=C2)cc1,3.9,-5.0,-13.0,-4.4,-14.4,.
Cc1c(NC(=S)N/N=C/c2ccc(Br)cc2)c(=O)n(-c2ccccc2)n1C,2.8,-5.2,12.4,-5.7,-2.6,.
COc1ccc(-c2cc3ccc(OC(C)C(=O)O)cc3oc2=O)cc1 (stereo not given),5.7*,-7.0,14.4,62.7,-4.2,4.3
Clc1ccccc1-c1ccc(/C=N/n2cnnc2)o1,5.7*,-8.8,2.5,-3.7,-7.1,5.5*
CCOc1ccc(/C=N/n2nnnc2N)cc1OCC,4.8*,-4.3,-11.1,13.5,-3.4,1.8
CN1CCCCC(NC(=O)c2ccccn2)C1=O (stereo not given),-0.4,.,.,.,.,.
C[C@H](O)[C@@H]1CN2CCc3c([nH]c4c(-c5ccccc5)cccc34)[C@@H]2C[C@@H]1N(C)C(=O)Nc1ccccc1,0.6,.,.,.,.,.
C=CCNc1cccc2c1S(=O)(=O)N[C@H](Cc1ccccc1)CO2,-0.3,.,.,.,.,.
CCN1CNC(=S)N(c2ccccc2C)C1,-1.5,-3.0,-0.8,-31.7,-2.4,.
Cc1ccc(S(=O)(=O)Nc2ccccc2C(=O)Nc2nc(-c3ccc(F)cc3)cs2)cc1,-0.2,-4.1,-5.2,6.9,-3.4,.
CC(=O)c1ccc(COC(=O)c2cc3ccccc3oc2=O)cc1,8.3*,-6.0,6.1,22.5,-4.2,3.9
Cc1cc(N/C=C/C(=O)c2cccc3ccccc23)no1,4.7*,-4.4,-0.8,5.5,-2.2,2.2
COc1ccc(-c2cc3ccc(OCC(N)=O)cc3oc2=O)cc1OC,5.6*,-7.6,7.0,97.9,1.4,1.3
O=[N+]([O-])c1cc(/C=N/Nc2nc3ccccc3[nH]2)c(O)cc1O,5.7*,.,.,-0.3,.,5.0*
CCOC(=O)N(C)[C@H]1C[C@H]2c3[nH]c4c(-c5ccccc5)cccc4c3CCN2C(=O)[C@H]1[C@H](C)O,-0.7,.,.,.,.,.
COc1ccc(-c2cc(C(=O)OCC(=O)N3CCOCC3)c3ccccc3n2)cc1,4.7*,-6.0,-9.1,5.1,4.1,1.4
CCCc1ccc(-c2c(C)sc(N)c2C#N)cc1,5.3*,-3.0,-15.2,34.9,-7.8,-0.6
Oc1cc(O)cc(C=Cc2ccc(O)c(O)c2)c1,3.4,.,.,.,.,.
CCOC(=O)c1csc(NC(=O)c2cc(=O)c3ccccc3o2)n1,4.7*,-7.6,10.4,15.2,-6.0,4.4
CNc1oc(/C=C/c2ccccc2)nc1C#N,4.8*,-4.7,-8.8,2.0,4.7,4.6*
CCc1nn(CC(=O)NCCCN2CCOCC2)c(=O)c2cc3sccc3n12,2.3,0.4,3.8,1.7,-0.2,.
O=C(NC1=C(NC2CCS(=O)(=O)C2)C(=O)c2ccccc2C1=O)c1ccccc1 (stereo not given),5.0*,-0.7,-6.7,4.1,-1.1,0.6
